Measured values published in PubChem BioAssay AID1159580 (chemical genetic matrix, 2015).
“And” between values parts separate entries of the source, which are not always exact repeats. Identical values can stand only once. Out of some 5,500 compounds screened, about 2,000 (36%) were called active. Inconclusive results (about 18%) are left out. Rule as the data show it: active = normalized growth mostly below about 0.91 (no sharp cut-off); inconclusive = no clear call, values can overlap the other calls; inactive = mostly above about 0.92. This is one part of the list.

Experiment: chemical genetic growth profiling, strain panel (AID 1159580);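 also: tested at 20 µM; growth read once vehicle control cultures reached saturation at 30 °C; 1 = growth at the plate median or of vehicle wells; lower values mean less growth of the strain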
Settings: S. cerevisiae deletion strains, growth OD

Measured: normalized growth

NCC(O)CC(=O)O (centres undefined)
inactive: locus YAL021C, strain ccr4, active compounds read low 1.01 | locus YAL026C, strain drs2, active compounds read low 0.967 | locus YAL030W, strain snc1, active compounds read low 0.98 | locus YBL061C, strain skt5, active compounds read low 0.986 | locus YBR009C, strain hhf1, active compounds read low 0.962 | locus YBR021W, strain FUR4, active compounds read low 0.999 | locus YBR023C, strain chs3, active compounds read low 0.994 | locus YBR171W, strain sec66, active compounds read low 0.989 | locus YBR229C, strain ROT2, active compounds read low 1.01 | locus YBR231C, strain swc5, active compounds read low 0.995 | locus YBR279W, strain paf1, active compounds read low 0.991 | locus YCL011C, strain gbp2, active compounds read low 0.966 | locus YCL016C, strain dcc1, active compounds read low 0.994 | locus YCL029C, strain bik1, active compounds read low 0.992 | locus YCL061C, strain MRC1, active compounds read low 0.995 | locus YCL069W, strain vba3, active compounds read low 0.984 | locus YCR088W, strain abp1, active compounds read low 0.977 | locus YDL005C, strain med2, active compounds read low 0.969 | locus YDL035C, strain GPR1, active compounds read low 1.01 | locus YDL040C, strain nat1, active compounds read low 0.991 | locus YDL074C, strain BRE1, active compounds read low 1.01 | locus YDL101C, strain DUN1, active compounds read low 1.01 | locus YDL134C, strain PPH21, active compounds read low 1.01 | locus YDL185W, strain tfp1, active compounds read low 0.994 | locus YDL192W, strain arf1, active compounds read low 0.997 | locus YDR001C, strain nth1, active compounds read low 0.977 | locus YDR069C, strain doa4, active compounds read low 1.04 | locus YDR101C, strain arx1, active compounds read low 1.02 | locus YDR137W, strain rgp1, active compounds read low 0.988 | locus YDR159W, strain sac3, active compounds read low 0.968 | locus YDR162C, strain NBP2, active compounds read low 1.02 | locus YDR195W, strain ref2 0.951 | locus YDR297W, strain sur2, active compounds read low 0.986 | locus YDR318W, strain mcm21, active compounds read low 1.01 | locus YDR334W, strain swr1, active compounds read low 0.975 | locus YDR335W, strain msn5, active compounds read low 0.988 | locus YDR388W, active compounds read low 0.999 | locus YDR392W, strain spt3, active compounds read low 0.892 | locus YDR502C, strain sam2, active compounds read low 0.991 | locus YEL003W, strain gim4, active compounds read low 0.964 | locus YEL037C, strain rad23, active compounds read low 0.977 | locus YEL061C, strain CIN8 (second series), active compounds read low 0.966 | locus YEL061C, strain CIN8, active compounds read low 1.01 | locus YER015W, strain faa2, active compounds read low 0.986 | locus YER016W, strain bim1, active compounds read low 0.983 | locus YER110C, active compounds read low 1 | locus YER111C, strain swi4, active compounds read low 0.974 | locus YER155C, strain BEM2 (second series), active compounds read low 0.997 | locus YER155C, strain BEM2, active compounds read low 1.01 | locus YER167W, strain BCK2, active compounds read low 1.01 | locus YFR010W, strain ubp6, active compounds read low 0.973 | locus YGL078C, strain dbp3, active compounds read low 0.994 | locus YGL086W, strain mad1, active compounds read low 1 | locus YGL167C, strain pmr1, active compounds read low 0.957 | locus YGL173C, strain kem1, active compounds read low 0.984 | locus YGL227W, strain vid30, active compounds read low 0.955 | locus YGL240W, strain doc1, active compounds read low 0.989 | locus YGL248W, strain PDE1, active compounds read low 1.01 | locus YGL253W, strain hxk2, active compounds read low 0.989 | locus YGR078C, strain PAC10, active compounds read low 1.01 | locus YGR135W, strain pre9, active compounds read low 1 | locus YGR252W, strain gcn5, active compounds read low 0.982 | locus YHR013C, strain ard1, active compounds read low 0.964 | locus YHR027C, strain rpn1, active compounds read low 0.997 | locus YHR030C, strain SLT2, active compounds read low 1.01 | locus YHR079C, strain IRE1 (second series), active compounds read low 1 | locus YHR079C, strain IRE1, active compounds read low 1.03 | locus YHR094C, strain hxt1, active compounds read low 0.988 | locus YHR129C, strain ARP1, active compounds read low 1.01 | locus YHR142W, strain chs7, active compounds read low 1.02 | locus YHR200W, strain rpn10, active compounds read low 0.999 | locus YIL066C, strain RNR3, active compounds read low 1.02 | locus YIL073C, strain SPO22, active compounds read low 1.03 | locus YIL125W, strain kgd1, active compounds read low 1.01 | locus YIR030C, strain dcg1, active compounds read low 1 | locus YJL092W, strain hpr5, active compounds read low 0.99 | locus YJL095W, strain BCK1 (second series), active compounds read low 1.01 | locus YJL095W, strain BCK1, active compounds read low 1.01 and 1.02 | locus YJL115W, strain asf1, active compounds read low 0.981 | locus YJL129C, strain trk1, active compounds read low 0.991 | locus YJL134W, strain LCB3, active compounds read low 1.01 | locus YJL154C, strain vps35, active compounds read low 0.981 | locus YJL164C, strain tpk1, active compounds read low 1.06 | locus YJL166W, strain qcr8, active compounds read low 1.02 | locus YJL168C, strain set2, active compounds read low 0.997 | locus YJL187C, strain SWE1 (second series), active compounds read low 1.02 | locus YJL187C, strain SWE1, active compounds read low 0.994 | locus YJR043C, strain POL32, active compounds read low 1.02 | locus YJR066W, strain TOR1, active compounds read low 0.924
